This note sets out measurements from PubChem BioAssay.

The source made the active and inactive calls.

A short description of assay [1]: anti-His antibody binders, primary screen, artefact control for SMM control protein annotation, biochemical, small-molecule microarray, 635 nm fluorescence (AID 1128).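 Also: score merges feature fluorescence with signal-to-noise for each printed compound spot.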 As to conditions: anti-His Alexa647 antibody binding, higher = more signal.
The test system of assay [2] is Human papillomavirus type 1a E7 protein (residues 1-88). The assay can be described thus: HPV1a E7 small-molecule binders, primary screen, biochemical, small-molecule microarray, residues 1-88, 635 nm (AID 1129). Conditions: small-molecule microarray binding, fluorescence 635 nm; higher = more signal.
Assay [3] deals with Focal adhesion kinase 1 (Homo sapiens) (UniProt Q05397). The assay can be described thus: small-molecule microarray binders of FAK, primary screen, biochemical, 635/667 nm fluorescence, BSA, DTT (AID 1130).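 Also: composite of spot emission at 667 nm and signal to noise over triplicate slides.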 Conditions: PTK2 binding, 635 nm fluorescence, higher = more signal.
Assay [4] has as its system Fibrinogen (Alexa647-labelled). The assay can be described thus: fibrinogen binders on compound microarrays, profiling panel, artefact control for SMM control-protein annotation, biochemical, small-molecule microarray, 635/667 nm fluorescence (AID 1131).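 Also: z-score merges 667 nm fluorescence with per-spot signal-to-noise over triplicate slides.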 As to conditions: fibrinogen-A647 binding fluorescence, higher = more signal.
Assay [5] addresses Follistatin (Homo sapiens) (UniProt P19883). The assay can be described thus: follistatin binders on small-molecule microarrays, primary screen, biochemical, small-molecule microarray, 635/667 nm fluorescence (AID 1132). As to conditions: FST binding, 635 nm fluorescence, higher = more signal.
Assay [6] addresses Fibroblast growth factor 2 (Homo sapiens) (UniProt P09038). The assay can be described thus: FGF2 binders on small-molecule microarrays, primary screen, biochemical, small-molecule microarray, 635/667 nm fluorescence (AID 1133). Conditions: small-molecule microarray binding, FGF2, fluorescence 635/667; higher = more signal.
A short description of assay [7]: mitochondrial membrane potential change in A549 cells, profiling panel, cell-based, JC-1 fluorescence, basal, 24 h, 100 nL (AID 1138).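 Also: A549 lung adenocarcinoma cells under basal conditions with no added stimulus; test concentration not given here.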 Conditions: higher = more signal.
The test system of another assay is Lefty1. Briefly: Lefty1 binders on small-molecule microarrays, primary screen, biochemical, small-molecule microarray, 635/667 nm fluorescence (AID 1139). As to conditions: small-molecule microarray binding, fluorescence 635/667; higher = more signal.
Assay [8] concerns wheat germ agglutinin (Triticum aestivum), Alexa647-labelled. Briefly: wheat germ agglutinin binders on compound microarrays, profiling panel, artefact control for SMM control-protein annotation, biochemical, small-molecule microarray, 635/667 nm fluorescence (AID 1140).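 Also: score merges 667 nm feature emission with signal to noise over triplicate slides.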 Conditions: WGA-A647 binding, 635 nm fluorescence, higher = more signal.
Assay [9] addresses Luciferin 4-monooxygenase (Photinus pyralis) (UniProt P08659). The assay can be described thus: firefly luciferase enzyme inhibitors, primary screen, biochemical, luminescence, purified enzyme, 2006 set (AID 1141).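 Also: cell-free assay with purified firefly luciferase at 100 ng per well in PBS; test concentration not given here.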 Conditions: SteadyGlo luminescence, 30 min, higher = more signal, called active from +8 up or from −8 down.

Focal adhesion kinase 1 (Homo sapiens), sequence (Q05397 whole entry, looked up): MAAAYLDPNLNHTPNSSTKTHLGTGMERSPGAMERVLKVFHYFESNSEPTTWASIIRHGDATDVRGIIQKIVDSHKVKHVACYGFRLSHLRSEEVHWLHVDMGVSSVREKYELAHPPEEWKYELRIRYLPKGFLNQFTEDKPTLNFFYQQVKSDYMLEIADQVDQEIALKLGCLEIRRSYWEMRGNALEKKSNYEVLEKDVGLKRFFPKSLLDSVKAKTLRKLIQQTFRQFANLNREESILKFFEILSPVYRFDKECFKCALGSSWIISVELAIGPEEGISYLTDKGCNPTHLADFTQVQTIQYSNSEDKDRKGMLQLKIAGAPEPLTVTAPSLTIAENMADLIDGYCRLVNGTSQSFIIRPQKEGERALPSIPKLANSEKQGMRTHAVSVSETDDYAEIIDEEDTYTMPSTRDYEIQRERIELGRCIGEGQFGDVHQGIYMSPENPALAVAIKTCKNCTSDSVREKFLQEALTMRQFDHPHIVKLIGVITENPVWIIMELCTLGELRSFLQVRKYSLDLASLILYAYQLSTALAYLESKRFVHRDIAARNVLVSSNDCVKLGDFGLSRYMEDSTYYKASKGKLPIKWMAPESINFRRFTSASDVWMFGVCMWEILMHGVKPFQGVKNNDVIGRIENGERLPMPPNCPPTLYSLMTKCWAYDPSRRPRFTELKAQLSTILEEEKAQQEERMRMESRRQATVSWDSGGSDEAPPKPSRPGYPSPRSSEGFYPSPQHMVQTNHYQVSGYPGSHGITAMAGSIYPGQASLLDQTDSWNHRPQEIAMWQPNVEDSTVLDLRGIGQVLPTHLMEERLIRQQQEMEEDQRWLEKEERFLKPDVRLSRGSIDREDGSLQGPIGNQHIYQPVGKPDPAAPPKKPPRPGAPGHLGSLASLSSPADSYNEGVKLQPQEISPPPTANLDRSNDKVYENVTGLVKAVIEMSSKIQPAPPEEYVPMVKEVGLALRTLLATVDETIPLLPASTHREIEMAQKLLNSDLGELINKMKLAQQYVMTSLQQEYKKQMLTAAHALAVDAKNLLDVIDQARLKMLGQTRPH
Luciferin 4-monooxygenase (Photinus pyralis), sequence (P08659 whole entry, looked up): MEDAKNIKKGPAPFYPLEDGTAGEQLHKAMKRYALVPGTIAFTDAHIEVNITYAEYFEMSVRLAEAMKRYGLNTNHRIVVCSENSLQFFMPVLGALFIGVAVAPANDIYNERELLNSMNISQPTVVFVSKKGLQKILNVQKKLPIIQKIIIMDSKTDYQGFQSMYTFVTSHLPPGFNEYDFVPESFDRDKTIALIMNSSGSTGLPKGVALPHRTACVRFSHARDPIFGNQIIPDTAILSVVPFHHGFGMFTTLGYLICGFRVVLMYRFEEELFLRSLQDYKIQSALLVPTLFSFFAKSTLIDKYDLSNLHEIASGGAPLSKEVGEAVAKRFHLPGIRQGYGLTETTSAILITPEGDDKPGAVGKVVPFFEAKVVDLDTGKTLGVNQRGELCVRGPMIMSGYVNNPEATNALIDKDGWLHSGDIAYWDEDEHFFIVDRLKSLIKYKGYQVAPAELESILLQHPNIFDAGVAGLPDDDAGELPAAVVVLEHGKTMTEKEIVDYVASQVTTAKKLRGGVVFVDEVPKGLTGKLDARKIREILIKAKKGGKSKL
Fibroblast growth factor 2 (Homo sapiens), sequence (P09038 whole entry, looked up): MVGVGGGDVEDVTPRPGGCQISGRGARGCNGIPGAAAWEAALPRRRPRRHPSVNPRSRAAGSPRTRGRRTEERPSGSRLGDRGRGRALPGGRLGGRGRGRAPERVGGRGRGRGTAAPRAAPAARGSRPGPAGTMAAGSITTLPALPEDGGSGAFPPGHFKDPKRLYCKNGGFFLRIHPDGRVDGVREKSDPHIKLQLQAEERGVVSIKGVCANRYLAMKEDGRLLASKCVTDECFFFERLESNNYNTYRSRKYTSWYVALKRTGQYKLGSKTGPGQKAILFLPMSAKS
Follistatin (Homo sapiens), sequence (P19883 whole entry, looked up): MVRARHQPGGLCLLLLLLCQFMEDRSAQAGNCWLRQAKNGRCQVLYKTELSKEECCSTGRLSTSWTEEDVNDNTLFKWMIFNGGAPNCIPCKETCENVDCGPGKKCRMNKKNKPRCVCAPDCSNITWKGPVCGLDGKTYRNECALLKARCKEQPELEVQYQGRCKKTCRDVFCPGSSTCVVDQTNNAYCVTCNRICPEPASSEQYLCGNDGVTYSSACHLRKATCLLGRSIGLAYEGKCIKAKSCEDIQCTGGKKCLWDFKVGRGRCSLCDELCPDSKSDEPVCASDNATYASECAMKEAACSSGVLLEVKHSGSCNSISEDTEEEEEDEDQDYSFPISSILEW

`O=C1N(CCS(=O)(=O)c2ccccc2)Cc2ccccc2C[C@@]12COC(c1ccc(OCCCO)cc1)=N2`: the composite z-score in assay [1] was found to be 2.25; in assay [2], 1.26; in [3], 1.04; in [4], 0.841; in assay [5], 1.4; in assay [6], 0.962. The composite z-score in the assay on Lefty1 came to 0.619; in assay [8] it was 1.15. Besides, the z-score in [7] was 0.367; in assay [9], -0.966 (inactive).

As for `[N-]=[N+]=NCc1ccccc1[C@H]1OC(c2ccc(OCCCO)cc2)=N[C@@]1(Cc1ccccc1N=[N+]=[N-])C(=O)NCCN1CCOCC1`, the composite z-score in [1] is 2.01; in assay [2], 1.27; in assay [3] it was 0.387; in assay [4], 0.981; in assay [5], 1.27; in assay [6], 0.939. For the same compound, the composite z-score worked out at 0.631 in the assay with Lefty1 and 1.2 in assay [8]. Moreover, the figures for the z-score in assay [7] and in [9] were 1.57 and -2.69 (inactive), respectively.

With `COCCOC(=O)N1C(=O)[C@@]2(c3cc(C#Cc4ccc(OC)cc4)ccc31)[C@H](C(=O)N1CCc3cc(OC)c(OC)cc3C1)[C@H]1C(=O)O[C@H](c3ccccc3)[C@H](c3ccccc3)N1[C@@H]2c1ccc(O)cc1`, the composite z-score in [1] stood at 1.13; in assay [2] it was 1.21; in [3], 0.226; in assay [4] it was 0.753; in assay [5], 1.25; in assay [6], 1.17. Also, the composite z-score was 0.606 in the assay on Lefty1 and 0.659 in [8]. The figures for the z-score in assay [7] and in assay [9] were -0.406 and -1.35 (inactive), respectively.

Regarding `COc1ccc([Si](C)(C)[C@H]2[C@H](CCn3cc(CCO)nn3)O[C@@]3(C(=O)N(Cc4cccc(N5C(=O)c6cccc7cccc5c67)c4)c4ccccc43)[C@@H]2C)cc1`, the composite z-score in assay [1] was determined as 0.246; in [2], 1.05; in assay [3], 0.124; in [4] it was 0.497; in assay [5] it was 0.958; in [6], 0.691. For the same compound, the composite z-score came out at 1.21 with Lefty1 and 0.878 in [8]. For the same compound, the z-score in assay [7] was -0.338; in [9], -1.54 (inactive).

In the case of `O=C1O[C@@H](c2ccccc2)[C@@H](c2ccccc2)N2[C@@H](c3ccc(O)cc3)[C@]3(C(=O)Nc4ccc(C#CC5(O)CCCCCC5)cc43)[C@@H](C(=O)N3CCN(c4ncccn4)CC3)[C@H]12`, the composite z-score in assay [1] turned out to be 1.69; in [2], 1.22; in assay [3], 0.56; in [4], 0.925; in [5], 0.642; in assay [6], 0.385. In addition, the values for the composite z-score (in the assay with Lefty1; in assay [8]) were 0.441 and 0.601, respectively. Also, the values for the z-score in assay [7] and in assay [9] were -0.243 and 1.04 (inactive), respectively.

Turning to `C=CCOC(=O)[C@@H]1[C@H]2C(=O)O[C@H](c3ccccc3)[C@H](c3ccccc3)N2[C@H](c2ccc(OCCOC(=O)[C@H]3C[C@H]4C(=O)N[C@@H](Cc5ccccc5)C(=O)N4[C@H]3c3cccc(OCCO)c3)cc2)[C@@]12C(=O)Nc1ccc(I)cc12`, the composite z-score was 1.51 in assay [1]; 1.2 in [2]; 0.819 in assay [3]; 0.464 in assay [4]; 1.42 in [5]; 1.72 in assay [6]. Besides, the composite z-score in the assay with Lefty1 came to 1.33; in [8] it was 0.548. Further, the z-score in assay [7] was -1.37; in [9], -3.65 (inactive).

Take `CC(C)CCC[C@@H](C)[C@H]1CC[C@@]2(C)C3=C(CC[C@]12C)[C@@]1(C)CC[C@H](OC(=O)C(C)(C)C)C(C)(C)C1CC3` (stereo not given in full): the composite z-score in assay [1] stood at 0.43; in [2], 0.586; in assay [3] it was 0.0226; in [4] it was 0.551; in assay [5], 0.828; in assay [6] it was 0.232. Besides, the composite z-score is 0.543 in the assay with Lefty1 and 0.0969 in assay [8]. For the same compound, the figures for the z-score in [7] and in assay [9] were 0.4 and 0.159 (inactive), respectively.

`O=C(CS)NCCCCCNC(=O)[C@@H]1C[C@@H]2C(=O)N3CCC[C@H]3C(=O)N2[C@@H]1c1ccc(O)cc1`: the composite z-score in assay [1] is 3.22; in assay [2], 1.12; in assay [3], 0.0999; in assay [4], -0.174; in [5], 1.26; in assay [6], 1.34. Also, the composite z-score with Lefty1 is -0.0581; in [8] it was -0.339. Moreover, the z-score is 0.605 in assay [7] and -1.59 (inactive) in [9].

Regarding `C=C(COC)C(=O)CC[C@H](OC(=O)c1ccccc1-c1ccccc1C(=O)O)c1ccc(OCCO)cc1`, the composite z-score came to 2.56 in assay [1]; 1.08 in [2]; 0.033 in [3]; 0.879 in assay [4]; 1.42 in [5]; 1.35 in [6]. Moreover, the composite z-score worked out at 1.59 in the assay on Lefty1 and 0.564 in [8]. Also, the z-score is -0.66 in [7] and -2.22 (inactive) in [9].

Turning to `CCCC[C@H]1OB(O)C[C@H]2C1=C(COc1ccccc1)Cn1c(=O)n(-c3ccccc3)c(=O)n12`, the composite z-score in assay [1] is 0.458; in [2] it was 0.711; in assay [3], -0.0229; in [4], 0.333; in [5] it was 1.1; in assay [6], 0.302. The values for the composite z-score (in the assay with Lefty1; in [8]) were 0.976 and 0.09, respectively. Also, the figures for the z-score in [7] and in assay [9] were -0.0843 and -0.25 (inactive), respectively.

`CN(C)CCCCCCNC(=O)[C@@H]1C[C@@H]2C(=O)NCC(=O)N2[C@@H]1c1ccc(O)cc1`: the composite z-score in [1] was 2.07; in assay [2], 1.18; in assay [3], 1.28; in assay [4], 0.842; in assay [5] it was 1.42; in assay [6] it was 1.65. Further, the results for the composite z-score (in the assay on Lefty1; in [8]) were 1.68 and 0.974, respectively. The results for the z-score in assay [7] and in assay [9] were -0.736 and 0.335 (inactive), respectively.

As for `CC1=C2[C@@H](CCc3ccccc3)OB(O)C[C@@H]2[C@@H]2C(=O)C=CC(=O)[C@@H]2C1`, the composite z-score in assay [1] was 0.892; in [2], 0.339; in assay [3] it was -0.512; in assay [4], 0.565; in [5], 1.12; in assay [6], 1. The composite z-score in the assay on Lefty1 amounted to 0.845; in assay [8], 0.469. In addition, the z-score in assay [7] was -1.2; in assay [9], -3.34 (inactive).

On to `COc1ccc(CCNC(=O)[C@@H]2c3ccccc3C(=O)N(Cc3ccccc3)[C@H]2c2ccc(CO)cc2)cc1`, for which the composite z-score was 0.597 in [1]; 0.529 in [2]; -0.0502 in assay [3]; -0.279 in assay [4]; 0.987 in assay [5]; 0.363 in assay [6]. The composite z-score in the assay on Lefty1 was 0.442; in [8], 0.791. In addition, the z-score is 1.77 in [7] and 0.582 (inactive) in assay [9].

Turning to `COCCCNC(=O)[C@@]1(Cc2ccccc2)COC(c2ccc(OCCCO)cc2)=N1`, the composite z-score in assay [1] was found to be 2.66; in [2], 1.21; in [3], 0.953; in assay [4], 1; in assay [5], 0.645; in [6], 0.986. For the same compound, the composite z-score in the assay on Lefty1 was -1.07; in assay [8] it was 0.509. Moreover, the z-score is 0.814 in assay [7] and 0.272 (inactive) in [9].

Regarding `CC(C)N1C(=O)c2ccccc2[C@](C)(C(=O)O)[C@@H]1c1ccc(CO)cc1`, the composite z-score in assay [1] is 0.181; in assay [2], -1.44; in assay [3], -0.0258; in [4] it was -1.34; in [5], -0.509; in [6], -0.977. Also, the values for the composite z-score (in the assay with Lefty1; in [8]) were -0.82 and -0.36, respectively. The z-score in assay [7] was -0.359; in [9] it was 0.883 (inactive).

Regarding `COCCOC(=O)N1C(=O)[C@@]2(c3cc(C#CC4(O)CCCCCC4)ccc31)[C@H](C(=O)NC[C@H](O)c1ccccc1)[C@H]1C(=O)O[C@H](c3ccccc3)[C@H](c3ccccc3)N1[C@@H]2c1ccc(OCCO)cc1`, the composite z-score is 0.726 in assay [1]; 1.21 in [2]; 0.444 in assay [3]; 0.95 in assay [4]; 0.822 in assay [5]; 0.94 in [6]. Moreover, the values for the composite z-score (in the assay on Lefty1; in assay [8]) were 0.473 and 0.357, respectively. The z-score in [7] is -1.49; in [9], 0.531 (inactive).
